In PubChem BioAssay:
Calls of active or inactive are those of the source.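 The calls were made as follows, unless noted: active = inhibition at or above 50% at 10 µM; inactive = inhibition below 50%.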

How the values were obtained:
[1] = inhibitors of TNFa-induced NFkB p65 translocation, primary screen, imaging, HUVEC, MLSMR starter and 10KST1 sets (AID 438;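 active = inhibition above 20% together with a positive visual image hit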;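 also: compound added about 3h40 before a 20 min TNFalpha stimulation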;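 as to inhibition: signal is the nuclear over cytoplasmic p65 intensity ratio per well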); details: HUVEC TNFa-induced p65 nuclear translocation; cell count: measured here: nuclei count (cytotoxicity indicator), at 2.08 µM; inhibition: at 2 µM, stronger effect = higher value, 0% TNFa-plus-vehicle, 100% no-TNFa wells
[2] = inhibitors of mutant huntingtin aggregation, primary screen, imaging, exon1htt(103Q)mCFP cells, high-content imaging (AID 483;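 active = visual image review flags a hit and inhibition of aggregation exceeds 20%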;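 also: compound exposure lasted 3 days before fixation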;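 as to nuclei count: percent of the per-plate median nuclei count of sample wells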); details: exon1htt(103Q)mCFP cell line, aggregate imaging, at 2 µM; inhibition of aggregation: stronger effect = higher value; nuclei count: measured here: cell count, toxicity
[3] = inhibitors of E-selectin induction by TNFa, primary screen, imaging, HUVEC, immunofluorescence, MLSMR starter and 10KST1 sets (AID 487;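 active = visually confirmed hit in the image check and inhibition above 20%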;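 as to inhibition: signal is fraction of cell area covered by stained E-selectin grains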;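 as to nuclei count: 100% = median nuclei count of all wells on the same plate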); details: HUVEC TNFalpha-induced E-selectin immunofluorescence imaging, at 2 µM; inhibition: stronger effect = higher value; nuclei count: measured here: cell number, toxicity
[4] = target: Voltage-gated potassium channel subunit beta-2 (Rattus norvegicus) (UniProt P62483); experiment: KvBeta enzyme negative modulators, primary screen, biochemical, NADPH fluorescence (AID 622;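 active = fluorescence slope higher than the sample average by over 3 SD, cut at about -0.22 in these data, passing the limit was not always enough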;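 also: slope of raw intensity against log time taken from 70 to 1610 s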); details: recombinant KvBeta, 4-cyanobenzaldehyde reduction, at 10 µM, stronger effect = higher value
Voltage-gated potassium channel subunit beta-2 (Rattus norvegicus), sequence (P62483 whole entry, looked up): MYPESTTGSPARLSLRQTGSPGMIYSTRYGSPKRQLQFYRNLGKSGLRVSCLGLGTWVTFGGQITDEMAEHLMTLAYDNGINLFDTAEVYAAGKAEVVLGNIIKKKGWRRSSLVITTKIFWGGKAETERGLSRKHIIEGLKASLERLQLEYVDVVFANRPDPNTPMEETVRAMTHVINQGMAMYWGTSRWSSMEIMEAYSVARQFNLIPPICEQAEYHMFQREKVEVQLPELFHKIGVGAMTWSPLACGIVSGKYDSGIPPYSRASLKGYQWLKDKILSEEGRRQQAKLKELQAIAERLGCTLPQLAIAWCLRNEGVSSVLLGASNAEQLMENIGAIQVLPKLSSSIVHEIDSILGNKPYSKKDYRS

[5] = target: Voltage-gated potassium channel subunit beta-2 (Rattus norvegicus) (UniProt P62483); experiment: KvBeta positive modulators, primary screen, biochemical, NADPH fluorescence (AID 623;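 active = NADPH fluorescence slope more negative than the mean of all samples by about 3 SD, 99.7% confidence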;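 also: fluorescence intensity change per second fitted from 20 to 320 s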); details: Recombinant KvBeta, NADPH fluorescence decrease slope, 10 min; at 10 µM; stronger effect = lower value
[6] = target: Alpha-2C adrenergic receptor (Homo sapiens) (UniProt P18825); experiment: modulators of alpha2C/GIRK thallium flux, primary screen, cell-based, HEK293 alpha2C/GIRK1/2 (AID 624;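 active = fluorescence slope after compound addition differing from the mean of all screened samples at 99.7% confidence, in either direction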;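 also: slope of fluorescence ratio to pre-addition baseline per second over 15 to 24 s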); details: thallium flux BTC fluorescence, at 10 µM, actives lie on both sides
Alpha-2C adrenergic receptor (Homo sapiens), sequence (P18825 whole entry, looked up): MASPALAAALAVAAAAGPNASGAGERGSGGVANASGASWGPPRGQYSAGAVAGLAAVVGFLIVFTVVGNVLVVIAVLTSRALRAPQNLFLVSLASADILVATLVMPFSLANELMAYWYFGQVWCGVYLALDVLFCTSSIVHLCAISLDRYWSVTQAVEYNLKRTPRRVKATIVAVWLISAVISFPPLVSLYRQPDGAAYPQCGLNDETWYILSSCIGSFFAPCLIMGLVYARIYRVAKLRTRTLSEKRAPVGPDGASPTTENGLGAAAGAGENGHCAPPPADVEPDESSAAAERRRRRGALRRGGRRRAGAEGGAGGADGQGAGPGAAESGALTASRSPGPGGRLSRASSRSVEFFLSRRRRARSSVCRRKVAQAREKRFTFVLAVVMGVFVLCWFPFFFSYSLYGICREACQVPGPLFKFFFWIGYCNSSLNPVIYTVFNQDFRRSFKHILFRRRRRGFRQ

[7] = inhibitors of Sendai virus-induced IRF3 signaling, primary screen, TLR/RLR signaling modifier project, cell-based, Sendai virus stimulus, luciferase, 10K MLSCN set (AID 602276); details: HEK293 RL24 IRF3 luciferase reporter, at 10 µM, stronger effect = higher value;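 also: firefly luciferase from ISG56 promoter only with Renilla not read in this screen; 0% = Sendai virus plus DMSO and 100% = medium plus DMSO without virus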
[8] = inhibitors of poly I:C-induced TLR3 signaling, primary screen, cell-based, poly I:C stimulus, luciferase, 10K MLSCN set (AID 602277;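 active = inhibition of the reporter signal at or above 50%; inactive = inhibition below 50%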); details: HEK293-TLR3 RL24 IRF3 luciferase reporter, at 10 µM, stronger effect = higher value

Compound | cell count [1] | inhibition [1] | inhibition of aggregation [2] | nuclei count [2] | inhibition [3] | nuclei count [3] | fluorescence slope [4] | NADPH fluorescence slope [5] | slope [6] | inhibition [7] | inhibition [8]
COc1ccc(NC(=O)c2cnc3n(c2=O)CCS3)cc1OC | 484 | -3.4% (inactive) | -15% (inactive) | 92.4% | -9.5% (inactive) | 98.8% | -0.515 (inactive) | -3.9e-05 (inactive) | 0.00659 (inactive) | -2.41% (inactive) | -20.9% (inactive)
Cc1c(C)c2ccc(OC3CCCCC3=O)cc2oc1=O (stereo unspecified) | 573 | -9.2% (inactive) | -0.8% (inactive) | 120% | 38.5% (inactive) | 134% | -0.175 (inactive) | -2e-05 (inactive) | 0.0054 (inactive) | -2.48% (inactive) | -14.3% (inactive)
CCC(C(=O)Nc1ncccn1)(C(F)(F)F)C(F)(F)F | 218 | 2% (inactive) | 25.4% (inactive) | 93.4% | -2.6% (inactive) | 110% | -0.499 (inactive) | 5.3e-05 (inactive) | 0.00586 (inactive) | -24.5% (inactive) | -0.327% (inactive)
CCCCn1c(CN2CCN(c3ccc(F)cc3)CC2)nc2c1c(=O)n(C)c(=O)n2C | 574 | 14.4% (inactive) | 1.3% (inactive) | 90.1% | -6.8% (inactive) | 82.5% | -0.53 (inactive) | -3.3e-05 (inactive) | 0.00657 (inactive) | 1.37% (inactive) | 3.77% (inactive)
Cc1cc(C(=O)Nc2nnc(C(F)(F)F)s2)no1 | 342 | -4.7% (inactive) | -8% (inactive) | 98% | -25.5% (inactive) | 106% | -0.447 (inactive) | 1.8e-05 (inactive) | 0.00633 (inactive) | -1.51% (inactive) | -19.4% (inactive)
O=C(Nc1ccc2c(c1)OCCO2)NC1CCCCC1 | 379 | 0.5% (inactive) | 20.1% (inactive) | 58.3% | -33.5% (inactive) | 102% | -0.487 (inactive) | -1.2e-05 (inactive) | 0.00607 (inactive) | -28.7% (inactive) | -68.9% (inactive)
Cc1cc(C)c2c(n1)nn1c(NCCCN3CCOCC3)cc(C)nc21 | 484 | -4.5% (inactive) | 11.5% (inactive) | 119% | -19.1% (inactive) | 114% | -0.509 (inactive) | -1.9e-05 (inactive) | 0.00545 (inactive) | 8.42% (inactive) | 21.2% (inactive)
COc1ccc(CNS(=O)(=O)c2ccc3oc(C(=O)O)c(C)c3c2)cc1 | 624 | -4.4% (inactive) | -6% (inactive) | 75.2% | -31.4% (inactive) | 114% | -0.466 (inactive) | 8.2e-05 (inactive) | 0.00607 (inactive) | 15.6% (inactive) | 20.3% (inactive)
CCOC(=O)N1CCN(Cc2cc(=O)oc3ccc4ccccc4c23)CC1 | 472 | 16.9% (inactive) | 11.2% (inactive) | 93.3% | -64% (inactive) | 113% | -0.408 (inactive) | 8.3e-06 (inactive) | 0.0055 (inactive) | 16.9% (inactive) | 21.7% (inactive)
O=C(O)Cc1ccccc1C(=O)O | 685 | -0.4% (inactive) | 0% (inactive) | 99.9% | -66.3% (inactive) | 142% | -0.491 (inactive) | -5e-05 (inactive) | 0.00429 (inactive) | 13.7% (inactive) | 11.2% (inactive)
c1cncc(-c2nc3c4ccccc4nc(N4CCC(N5CCCCC5)CC4)n3n2)c1 | 512 | -10.4% (inactive) | -10.8% (inactive) | 97.3% | -5.9% (inactive) | 98.2% | -0.455 (inactive) | -0.000334 (inactive) | 0.00496 (inactive) | 24.2% (inactive) | 30% (inactive)
Cn1c(=O)c2c(nc(SCC(=O)N3CCCc4ccccc43)n2C)n(C)c1=O | 354 | -5.7% (inactive) | -9.7% (inactive) | 45.1% | -139% (inactive) | 115% | -0.361 (inactive) | -7.1e-05 (inactive) | 0.00482 (inactive) | -0.111% (inactive) | -6.19% (inactive)
CC1(C)CC(=O)C(CC(=O)NC(=O)NCc2ccccc2)=C(O)C1 | 462 | 3.4% (inactive) | 0.1% (inactive) | 102% | -65.4% (inactive) | 99.2% | -0.501 (inactive) | 1e-05 (inactive) | 0.00433 (inactive) | -1.73% (inactive) | 7.39% (inactive)
COc1ccc(C(O)Cn2c(=N)n(CCCN(C)C)c3ccccc32)cc1 (stereo unspecified) | 569 | -12.9% (inactive) | -27.4% (inactive) | 85.7% | -30.3% (inactive) | 112% | -0.587 (inactive) | 2.2e-05 (inactive) | 0.00727 (inactive) | -10.7% (inactive) | -0.929% (inactive)
Cc1oc(-c2ccccc2F)nc1CS(=O)(=O)CC(=O)N1CCCCCC1 | 712 | -1.1% (inactive) | -22.4% (inactive) | 116% | -40.3% (inactive) | 117% | -0.57 (inactive) | -9.9e-06 (inactive) | 0.00627 (inactive) | -6.49% (inactive) | 1.53% (inactive)
O=C(CN(Cc1ccc(F)cc1)C(=O)Cn1nnc2ccccc21)NCC1CCCO1 (stereo unspecified) | 438 | -6.8% (inactive) | 5.8% (inactive) | 107% | -33% (inactive) | 84% | -0.434 (inactive) | 7.2e-05 (inactive) | 0.00612 (inactive) | 13.2% (inactive) | 26.1% (inactive)
COC(=O)/C=c1\sc2ncnn2c1=O | 286 | -11% (inactive) | 6.6% (inactive) | 111% | -34.9% (inactive) | 107% | -0.624 (inactive) | -1.3e-05 (inactive) | 0.00688 (inactive) | 18.3% (inactive) | 26.1% (inactive)
O=C(NCc1ccccc1)N[C@@H](Cc1ccccc1)C(=O)O | 666 | 6.9% (inactive) | -0.3% (inactive) | 116% | 4.5% (inactive) | 111% | -0.43 (inactive) | -4.1e-05 (inactive) | 0.00384 (inactive) | 10.6% (inactive) | 33.8% (inactive)
Cc1cc(C)cc(NS(=O)(=O)c2ccc3[nH]c(=O)[nH]c3c2)c1 | 378 | -5.5% (inactive) | 2.4% (inactive) | 112% | -23.4% (inactive) | 115% | -0.392 (inactive) | 4.9e-07 (inactive) | 0.00328 (inactive) | 16.1% (inactive) | 36.9% (inactive)
NC(=O)c1cc(-c2ccccc2)nc(N2CCOCC2)n1 | 532 | 6.7% (inactive) | -2.6% (inactive) | 91% | 25.8% (inactive) | 92.5% | -0.591 (inactive) | -4.3e-05 (inactive) | 0.00656 (inactive) | 8.52% (inactive) | 25.8% (inactive)
CC(=O)c1c(O)cc(C)n(Nc2nc(C)cc(C)n2)c1=O | 625 | -12.1% (inactive) | -23.4% (inactive) | 91.3% | 28.7% (inactive) | 91.8% | -0.343 (inactive) | -5.3e-05 (inactive) | 0.00406 (inactive) | -1.56% (inactive) | -18.7% (inactive)
COc1ccc(CCN2C(=O)CC(N3CCOCC3)C2=O)cc1 (stereo unspecified) | 665 | -1.8% (inactive) | -7.6% (inactive) | 100% | -57% (inactive) | 102% | -0.496 (inactive) | -6.6e-05 (inactive) | 0.00402 (inactive) | 4.57% (inactive) | -0.756% (inactive)
Cc1ccc2nc3c(cc(C(=O)NCC4CCCO4)n3C)c(=O)n2c1 (stereo unspecified) | 405 | 9.7% (inactive) | 2.7% (inactive) | 111% | -25.5% (inactive) | 114% | -0.0813 (active) | -3.2e-06 (inactive) | 0.00481 (inactive) | -21.8% (inactive) | -39.8% (inactive)
COc1ccc(NC(=O)c2oc3ccccc3c2NC(=O)c2ccco2)cc1 | 317 | -4.8% (inactive) | 23.6% (inactive) | 95.9% | -4.1% (inactive) | 95.1% | -0.411 (inactive) | 2.7e-05 (inactive) | 0.00551 (inactive) | -10.3% (inactive) | -48.1% (inactive)
Cc1nccn1CCCN1C(=O)OC2(CCCCC2)C1(C)O (stereo unspecified) | 350 | -3% (inactive) | 2.3% (inactive) | 113% | -4.4% (inactive) | 105% | -0.522 (inactive) | -3.8e-05 (inactive) | 0.00543 (inactive) | 4.87% (inactive) | 17.2% (inactive)
CCOC(=O)c1ccc(NC(=O)CSc2nnc(COc3ccccc3)n2C)cc1 | 393 | 2.5% (inactive) | -6.7% (inactive) | 97.5% | -25.8% (inactive) | 122% | -0.455 (inactive) | -5e-05 (inactive) | 0.00289 (inactive) | -1.67% (inactive) | 29% (inactive)
